This is part of a sample that, as a whole, favours compounds with a hit. Of some 83,000 tested, about 20% had one in any assay.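 The endpoint reported here, percent growth, reads 100 for growth as untreated, 0 for no net growth and -100 for all cells dead.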 Activity calls are given as the source filed them. The calls were made as follows: active = growth percent below 10; inactive = the rest.
How the values were obtained:
Assay in all cases: NCI-60 one-dose screen, 48 h (100 = growth as untreated, 0 = no growth, -100 = all killed)
Conditions in all cases: 10 µM unless noted
[1] = test system: SK-MEL-2 melanoma
[2] = test system: EKVX NSCLC
[3] = test system: SN12C renal
[4] = test system: UO-31 renal
[5] = test system: TK-10 renal
[6] = test system: CAKI-1 renal
[7] = test system: A498 renal
[8] = test system: CCRF-CEM leukemia
[9] = test system: MOLT-4 leukemia
[10] = test system: SR leukemia
[11] = test system: RPMI-8226 leukemia
[12] = test system: OVCAR-5 ovarian
[13] = test system: OVCAR-4 ovarian
[14] = test system: SK-OV-3 ovarian
[15] = test system: HS 578T breast
[16] = test system: NCI/ADR-RES ovarian
[17] = test system: ACHN renal
[18] = test system: OVCAR-8 ovarian
[19] = test system: IGROV1 ovarian
[20] = test system: OVCAR-3 ovarian

Measured: growth

O=c1oc2c(cc1-c1ccc([N+](=O)[O-])cc1)C(O)Oc1ccccc1-2 (configuration not stated)
inactive: [1] 71.6% | [2] 80.7% | [3] 98.4% | [4] 74.5% | [5] 95.8% | [6] 78.2% | [7] 84.8% | [8] 62.5% | [9] 63.6% | [10] 56.2% | [11] 50.2% | [12] 82.1% | [13] 86.4% | [14] 99.6% | [15] 102% | [16] 72.2%

CC[C@@H](c1ccc(O)c(O)c1)[C@@H](CC)c1ccc(O)c(O)c1
active: [4] -1.68% | [17] 9.03% | [6] 6.55% | [8] 7.86%
inactive: [1] 93.6% | [2] 117% | [3] 99.8% | [5] 97% | [9] 59.9% | [10] 52.6% | [18] 101% | [12] 115% | [13] 68.1% | [14] 122% | [19] 98.1% | [20] 50.6% | [16] 99.9%

NC(=O)NC1(C(=O)O)CCCC1
inactive: [1] 108% | [2] 115% | [3] 105% | [4] 101% | [5] 108% | [17] 105% | [6] 99.9% | [8] 98.6% | [9] 98.2% | [10] 91.8% | [18] 106% | [12] 98.5% | [13] 118% | [14] 109% | [19] 119% | [20] 115% | [16] 111%

Oc1ccccc1/C=N/N1CCCCCC1
inactive: [1] 103% | [2] 115% | [3] 93.6% | [4] 83.1% | [5] 103% | [17] 105% | [8] 76% | [9] 95.1% | [10] 99.3% | [11] 99.6% | [18] 116% | [12] 105% | [14] 112% | [20] 108% | [15] 114% | [16] 101%

COc1cccc(C2=NN(C(C)=O)C(c3cc(OC)c(OC)c(OC)c3)C2)c1 (configuration not stated)
active: [4] -29.9% | [8] -7.81% | [9] 9.77% | [10] -6.23% | [11] 4.18%
inactive: [1] 26.9% | [2] 47.4% | [3] 42.7% | [5] 78.4% | [6] 216% | [7] 71.3% | [18] 37.5% | [12] 58.3% | [13] 48.5% | [14] 30.4% | [20] 33.1% | [16] 19%

COC(=O)Nc1ccc2ccc3c(NC(=O)OC)ccc4ccc1c2c43 (tested in a mixture with another compound)
inactive: [1] 52.8% | [2] 68.1% | [3] 68.4% | [4] 42.1% | [5] 85.9% | [17] 59% | [6] 50.7% | [8] 54.4% | [9] 35% | [10] 24.1% | [18] 66.5% | [12] 76.2% | [13] 87.9% | [14] 72% | [19] 51.1% | [20] 70.5% | [16] 36.6%

CCCCCN1C(=O)CCC1=O
active: [8] -52.3%
inactive: [1] 103% | [2] 98.9% | [3] 101% | [4] 85.8% | [5] 106% | [6] 91.8% | [7] 106% | [10] 107% | [18] 94.4% | [12] 98.2% | [13] 114% | [14] 110% | [19] 110% | [20] 103% | [16] 102%

O=C(c1ccccc1)C(CN1CCCCC1)c1ccccc1 (configuration not stated)
active: [4] -36.3% | [17] -12.5% | [6] 1.39% | [8] -20.2% | [9] 0.0819% | [10] -3.65%
inactive: [1] 50.1% | [2] 93.8% | [3] 26% | [5] 10.9% | [18] 15.6% | [12] 32.5% | [13] 39.7% | [14] 107% | [19] 56% | [20] 14.9% | [16] 12.6%

CC(=O)OCC(=O)[C@@]1(O)CC[C@H]2[C@@H]3CCC4=CC(=O)CC[C@]4(C)[C@@]3(F)[C@@H](O)C[C@@]21C
inactive: [1] 104% | [2] 88.8% | [3] 84.2% | [4] 82.5% | [5] 99.2% | [6] 115% | [7] 103% | [8] 71.7% | [10] 99.8% | [18] 93.8% | [12] 80.2% | [13] 105% | [14] 63.7% | [19] 116% | [20] 106% | [15] 112% | [16] 89.6%

c1ccc(-c2nc(Nc3nccnn3)c3ccccc3n2)cc1
inactive: [1] 112% | [2] 88.4% | [3] 96.7% | [4] 89.8% | [5] 155% | [17] 103% | [6] 84.9% | [8] 93.2% | [10] 91.6% | [11] 98.4% | [18] 95.3% | [12] 97.1% | [13] 122% | [14] 115% | [19] 92.2% | [20] 100% | [15] 98.8% | [16] 98.8%

CC(C)=CCCC(C)c1ccc(C)c2c1OCN(CC1CCNCC1)C2 (configuration not stated)
inactive: [1] 96.3% | [2] 93% | [3] 76.7% | [4] 60.5% | [5] 86% | [6] 80.2% | [7] 75.6% | [8] 26.7% | [9] 34.1% | [18] 75.3% | [12] 81.1% | [13] 91.7% | [14] 87% | [19] 78.7% | [20] 77.2% | [16] 83.5%
active: [10] -8.52%

O=C1NC(=O)/C(=C/c2ccc(Cl)cc2Cl)N1
inactive: [1] 103% | [2] 77.4% | [3] 107% | [4] 80.7% | [5] 110% | [17] 109% | [6] 102% | [8] 92.3% | [9] 94.5% | [10] 93% | [18] 101% | [12] 106% | [13] 97.4% | [14] 98.9% | [19] 106% | [20] 105% | [16] 106%

CCSc1nc(-c2ccc(F)cc2)c(C#N)c(=O)[nH]1
inactive: [1] 96.3% | [2] 105% | [3] 96.2% | [4] 125% | [17] 97.1% | [6] 98.7% | [7] 112% | [8] 102% | [9] 124% | [10] 118% | [11] 105% | [18] 107% | [12] 95.9% | [13] 103% | [14] 111% | [19] 107% | [20] 122% | [15] 117% | [16] 103%

CO[C@H]1/C=C/O[C@@]2(C)Oc3c(C)c(O)c4c(O)c(c(/C=N/N5C(C)CN(Cc6ccc(C#N)cc6)CC5C)c(O)c4c3C2=O)NC(=O)/C(C)=C\C=C\[C@H](C)[C@H](O)[C@@H](C)[C@@H](O)[C@@H](C)[C@H](OC(C)=O)[C@@H]1C (some centres not stated)
active: [9] -2.17% | [11] -6.25% | [20] -21.1%
inactive: [1] 61.2% | [2] 17.1% | [3] 39.4% | [4] 24.6% | [5] 19.7% | [6] 39.1% | [7] 20.5% | [8] 12.1% | [10] 19.3% | [18] 49.7% | [12] 27.1% | [13] 39.7% | [14] 18.5% | [19] 40.6% | [15] 45.6% | [16] 40.1%

CCCCCCCCCCN1CCC(N2CCCCC2)CC1
active: [1] -19.9% | [4] -86.7% | [8] 6.95% | [9] -26% | [11] -44.8% | [18] -1.39% | [15] -5.23%
inactive: [2] 37.4% | [3] 45.4% | [5] 25.2% | [17] 38.2% | [7] 74.2% | [12] 41.5% | [13] 53.7% | [14] 20.9% | [20] 20.1% | [16] 49.7%

OCCN1CCN(CCCN2c3ccccc3Sc3ccc(C(F)(F)F)cc32)CC1
active: [1] 8.96% | [5] 4.29% | [9] -16% | [10] -42.9%
inactive: [2] 47.2% | [3] 43.6% | [4] 32.5% | [6] 25.7% | [7] 44.5% | [8] 29.7% | [11] 18.8% | [13] 62.5% | [14] 73.8% | [19] 24.5% | [20] 53.4% | [15] 24.6% | [16] 46.8%

Clc1ccc(C2c3ccccc3-c3nccn32)c(Cl)c1 (configuration not stated)
inactive: [1] 80.7% | [2] 60% | [3] 85.4% | [4] 80.1% | [5] 81.3% | [7] 90.3% | [9] 65.6% | [11] 26.5% | [18] 84.1% | [12] 114% | [13] 47.3% | [14] 84.7% | [19] 77.1% | [20] 55% | [15] 73.7% | [16] 61.5%
active: [6] -12%

Cc1ccc(-c2csc(N)n2)cc1
inactive: [1] 107% | [2] 104% | [3] 96% | [4] 88.6% | [5] 97.2% | [17] 97.7% | [6] 99.2% | [8] 92% | [10] 86.3% | [11] 89.2% | [18] 101% | [12] 94% | [13] 94% | [14] 108% | [15] 115% | [16] 104%
